Experimental data as given in PubChem BioAssay AID434970 (Sanford-Burnham Center for Chemical Genomics, 2010).
Hit rate of the full screen: of about 11,000 compounds, about 310 (2.8%) were called active. Cut-off read from the data, not from the text of the source: active = activity change below about -85%; inactive = the rest. Only a selection was taken, and actives are over-represented in it overall.

test system: intestinal alkaline phosphatase [Mus musculus]; experiment: activators of mouse IAP, confirmation, biochemical, luminescence, single concentration (AID 434970); conditions: purified mouse IAP, CDP-Star luminescence, 30 min, at 10 µM; activation factor: measured here: IAP activation factor, stronger effect = higher value; activity change, negative = activation: stronger effect = lower value

SMILES	activation factor	activity change, negative = activation
Cc1ccccc1-n1nc(C(=O)O)c(C)c(C#N)c1=O	0.98	2.05% (inactive)
COc1ccc(NC(=S)NCC2CCCO2)c(OC)c1 (stereo unspecified)	0.95	4.95% (inactive)
Cn1ncc(Cl)c1C(=O)Nc1cccc(Cl)c1	1.01	-1.1% (inactive)
COC(=O)c1cccc(NC(=O)Nc2ccc(Cl)cc2)c1	1.48	-47.6% (inactive)
O=C(Nc1cc(Cl)cc(Cl)c1)Nc1cnccn1	1.97	-96.5% (active)
Cc1ccc(NC(=O)CS(=O)CC(=O)NCC2CCCO2)cc1 (stereo unspecified)	1.07	-6.55% (inactive)
CNC[C@H]1Oc2ccc(NC(=O)Nc3ccc(OC)cc3)cc2C(=O)N([C@@H](C)CO)C[C@H]1C	2.23	-123% (active)
COc1ccc(OC)c(NS(=O)(=O)c2ccc(NC(C)=O)cc2)c1	0.988	1.15% (inactive)
COc1ccc(CNC(=O)NCc2ccc(OC)c(OC)c2)cc1OC	1.09	-9% (inactive)
Cc1c(C(=O)Nc2ccc(Cl)cc2)c2ccccn2c1C(=O)c1ccccc1	1.02	-1.8% (inactive)
Cc1ccc(S(=O)(=O)N2C[C@@H]3[C@H]4CC[C@H](C4)[C@@H]3[C@@H](C)[C@@H]2c2ccn([Si](C(C)C)(C(C)C)C(C)C)c2)cc1	0.986	1.35% (inactive)
COc1ccccc1C(CC(=O)Nc1ccc(Cl)cc1)c1ccc(OC(C)C)cc1 (stereo unspecified)	1.91	-90.9% (active)
O=C(Nc1ccc(OC(F)F)cc1)Nc1cccc(C(F)(F)F)c1	1.99	-99.2% (active)
COc1ccc(NC(=O)Nc2ccc3c(c2)C(=O)N([C@H](C)CO)C[C@H](C)[C@@H](CN(C)C(=O)Nc2ccc4c(c2)OCO4)O3)cc1	1.63	-62.9% (inactive)
CCC1CCCCN1CCCNC(=O)c1ccc2c(=O)n(Cc3ccc(OC)cc3)c(=O)[nH]c2c1 (stereo unspecified)	0.925	7.5% (inactive)
CCCNC(=O)c1csc2c1CCCCC2	0.955	4.55% (inactive)
CC(C)c1ccc(NC(=S)NC2CCCCCC2)cc1	1.39	-38.9% (inactive)
COc1ccc(NC(=O)NC23CC4(C)CC(C)(CC(C)(C4)C2)C3)cc1	2.08	-108% (active)
Cc1ccc2[nH]c(=O)c(C(c3nnnn3CC3CCCO3)N3CCCc4ccccc43)cc2c1 (stereo unspecified)	0.398	60.2% (inactive)
COc1ccc(C(=O)NC(Oc2ccccc2)C(Cl)(Cl)Cl)cc1 (stereo unspecified)	1.06	-6.15% (inactive)
CCOC(=O)c1c(N)sc(C(O)(C(F)(F)F)C(F)(F)F)c1-c1ccccc1	1.07	-6.55% (inactive)

SMILES	activation factor	activity change, negative = activation
CCn1c(NCc2ccc(N(C)C)cc2)nc2ccccc21	1.11	-10.6% (inactive)
Cc1cccc(C2=NN(c3ccc(Br)cc3)[C@@H](C(=O)N3CCOC3=O)[C@@H]2C)c1	0.974	2.65% (inactive)
Cc1ccc(NC(=O)N/C=C/c2ccc(Cl)cc2)cc1	1.09	-9.1% (inactive)
C#CCOCCOCCOCCNc1nc(N2CCN(C(=O)CCCCCCCCCCNC(=O)Cn3cc(CCCCCN)nn3)CC2)nc(N2CCN(C(=O)CCCCCCCCCCNC(=O)[C@H](CO)n3cc(CCCSC)nn3)CC2)n1	2.53	-153% (active)
CCCCCOc1ccc(C(=O)CCC(=O)NNC(=O)c2ccncc2)cc1	3.52	-252% (active)
COC(=O)c1ccc(S(=O)(=O)N2CCCCCC2)cc1	0.874	12.6% (inactive)
CC(=O)c1cccc(NC(=O)CCNS(=O)(=O)c2cccc(C(C)=O)c2)c1	0.929	7.05% (inactive)
COc1cc(C2CC(=O)Oc3ccc(C(C)(C)C)cc32)cc(OC)c1OC (stereo unspecified)	1.07	-6.8% (inactive)
O=C(NCCc1c[nH]c2ccccc12)Nc1cccc2ccccc12	1.29	-28.6% (inactive)
Cc1cccc(C2=NN(c3ccccc3)[C@H](CO)[C@H]2c2ccc(F)cc2)c1	1.73	-72.7% (inactive)
CCc1ccc(NC(=O)Nc2cccc(OC)c2)cc1	1.62	-62.5% (inactive)
Cc1ccc(NC(=O)Nc2ccc(F)c(Cl)c2)cc1	1.35	-35% (inactive)
COc1cc(NC(=O)CCN2CCN(Cc3ccccc3)CC2)cc(OC)c1	0.978	2.15% (inactive)
COc1cc(/C=N/NC(N)=O)cc(Br)c1OCc1ccccc1C	0.961	3.9% (inactive)
CCN(CC(=O)NCc1ccc(F)cc1)Cc1nc2ccccc2c(=O)[nH]1	1.14	-14.2% (inactive)
CCOC(=O)N1CCC(NC(=O)C2CCC(Cn3c(=O)[nH]c4ccccc4c3=O)CC2)CC1 (stereo unspecified)	0.908	9.15% (inactive)
CCCCNC(=O)C(C)N(CCN(C)C)C(=O)CCCN1C(=O)NC(c2ccc(Cl)cc2)C(C(=O)OCc2ccccc2)=C1C (stereo unspecified)	1.19	-18.9% (inactive)
COC(=O)c1ccccc1NC(=O)CN(CCc1ccccc1)S(C)(=O)=O	1.04	-3.75% (inactive)
CCOC(=O)C1(C)/C(=N/Nc2ccccc2Cl)C(=O)C(=O)N1c1ccccc1 (stereo unspecified)	0.886	11.4% (inactive)
COc1ccc(CNC(=O)C(C)n2ccc3cc(S(=O)(=O)N4CCCCCC4)ccc32)cc1 (stereo unspecified)	1.91	-90.9% (inactive)
CCOc1ccc(NC(=O)N2CCC(C(=O)c3ccc(F)cc3)CC2)cc1	1.07	-7.1% (inactive)

SMILES	activation factor	activity change, negative = activation
Cc1ccc(NC(=O)C2CCN(S(=O)(=O)c3ccc4c(c3)NC(=O)C(C)S4)CC2)cc1Cl (stereo unspecified)	1.71	-71.1% (inactive)
CC(=O)c1ccc(NC(=O)Cn2nc(C)cc2C)cc1	0.948	5.2% (inactive)
COc1ccc(C2CC(c3ccc(C(F)(F)F)cc3)=NN2c2ccc(S(N)(=O)=O)cc2)cc1 (stereo unspecified)	1.37	-36.7% (inactive)
COC(=O)c1sc2ncn(-n3c(C)ccc3C)c(=O)c2c1C	1.03	-3.25% (inactive)
FC(F)(F)c1cccc(NC(=S)NCc2ccccc2)c1	1.69	-69.2% (inactive)
CC(C)N(C(=O)[C@H]1C[C@H](CC(=O)NCCc2ccccn2)C(=O)N2CCc3c([nH]c4cc(-c5ccco5)ccc34)[C@]12C)C(C)C	1.14	-14.4% (inactive)
CN1CCN(C(=O)c2ccc3c(c2)OCCO3)CC1	0.959	4.15% (inactive)
C[C@@H]1CN([C@H](C)CO)C(=O)c2cc(NC(=O)Nc3ccc(F)cc3)ccc2O[C@H]1CN(C)C(=O)Nc1ccc(C(F)(F)F)cc1	1.57	-57.4% (inactive)
CC(C)CCNC(=O)Nc1ccc2c(c1)N(C)C(=O)CS2	1.53	-52.8% (inactive)
CC(CN1CCN(C)CC1)OC(=O)c1ccc(Cl)cc1 (stereo unspecified)	0.929	7.05% (inactive)
CSCC[C@H](NC(=O)C1CCN(S(=O)(=O)c2ccc(C)cc2C)CC1)c1nc2ccccc2[nH]1	2.02	-102% (active)
Cc1cccc(NC(=S)NC2CCSc3ccccc32)c1 (stereo unspecified)	3.43	-242% (active)
C[C@@H]1CN([C@@H](C)CO)C(=O)c2cc(NC(=O)Nc3ccccc3)ccc2O[C@H]1CN(C)C(=O)Nc1cccc2ccccc12	1.8	-79.6% (inactive)
Cc1cc(NC(=O)CSc2ccc(-c3ccccc3)nn2)no1	0.978	2.15% (inactive)
OCCCN1c2ccccc2Nc2nnc(-c3ccccc3)cc21	3.08	-208% (active)
COc1ccc(CN2C3CCCC2CC(NC(=O)Nc2cccc(C)c2)C3)cc1 (stereo unspecified)	10.5	-954% (active)
C[C@@H]1CN([C@H](C)CO)C(=O)Cc2cc(NC(=O)Nc3ccccc3)ccc2O[C@@H]1CN(C)Cc1ccc2c(c1)OCO2	1.66	-66.3% (inactive)
O=C1CC(N2CCN(c3ccccc3F)CC2)C(=O)N1c1ccc2c(c1)OCCO2 (stereo unspecified)	0.964	3.6% (inactive)
CCOC(=O)c1ccc(NC(=O)NCc2ccc(OC)cc2)cc1	1.49	-49% (inactive)
O=C(Nc1cccc(Cl)c1)Nc1cccc(Cl)c1	3.21	-221% (active)
CCOC(=O)c1sc(N=NC2=C(O)CC(C)(C)CC2=O)c(C(=O)OCC)c1C	3.1	-210% (active)

SMILES	activation factor	activity change, negative = activation
O=C(Nc1ccc(Cl)cc1)N1CCC(c2nc(-c3ccccc3Cl)no2)CC1	1.1	-9.8% (inactive)
Cc1cccc(C2=NN(c3ccccc3)[C@H](CO)[C@H]2c2ccccc2)c1	2.07	-107% (active)
C=CCn1c(=O)c2ccccc2n2c(Sc3nnnn3-c3ccccc3)nnc12	1	-0.35% (inactive)
O=C(NCCCN1CCCCC1)c1ccc2c(=O)n(CCc3ccccc3)c(=O)[nH]c2c1	0.91	9% (inactive)
CCN(CC)S(=O)(=O)c1cccc(C(=O)Nc2cccc(C)c2)c1	0.938	6.2% (inactive)
CN(C)S(=O)(=O)Oc1cccc(C(=O)Nc2ccc(Cl)c(Cl)c2)c1	0.948	5.2% (inactive)
C#CCOCCOCCOCCNc1nc(N2CCN(C(=O)CCCCCCCCCCNC(=O)[C@H]([C@@H](C)CC)n3cc(CCCCCN)nn3)CC2)nc(N2CCN(C(=O)CCCCCCCCCCNC(=O)[C@@H]([C@H](C)O)n3cc(C)nn3)CC2)n1	4.1	-310% (active)
Cc1noc(C)c1S(=O)(=O)Nc1ccc(C(=O)NC2CCCCCC2)cc1	1.07	-7.15% (inactive)
O=C(CSc1nnc(C2CC2)n1Cc1ccccc1)NCc1ccccc1	1.05	-5% (inactive)
CCC(NC(=O)Nc1cc(OC)c(OC)c(OC)c1)(C(F)(F)F)C(F)(F)F	1.8	-80.2% (inactive)
N#Cc1ccc(NC(=O)Nc2ccc(Cl)cc2)cc1	1.73	-72.5% (inactive)
CCOC(=O)/C=C(\C)Nc1cc(C)nn1-c1ccccc1	1.04	-4.05% (inactive)
Nc1ncnc2c1ncn2[C@@H]1O[C@H](CNC(=O)[C@@H](N)CO)[C@@H](O)[C@H]1O	0.992	0.75% (inactive)
CC(C)CC(c1nnnn1Cc1cccs1)N1CCN(c2nc3ccccc3s2)CC1 (stereo unspecified)	0.985	1.5% (inactive)
CCCc1c(NC(=O)Nc2ccc(F)cc2)cnn1-c1ccccc1	1.57	-57.2% (inactive)
Cc1cc(C)nc(-n2nc(C)c3c(C(F)(F)F)cc(=O)[nH]c32)n1	1.03	-2.7% (inactive)
COc1ccccc1NC(=O)CCNS(=O)(=O)c1ccc2[nH]c(=O)oc2c1	0.265	73.5% (inactive)
COc1ccc(C2CC(c3ccccc3Cl)=NN2c2ccc(S(N)(=O)=O)cc2)cc1 (stereo unspecified)	2.18	-118% (active)
C=C(C)Cn1c(=O)c2c(nc3n2CCN3c2cccc(Cl)c2C)n(C)c1=O	0.924	7.6% (inactive)
COc1cccc(NC(=S)NCCC(c2ccccc2)c2ccccc2)c1	3.53	-253% (active)
